# Results from ChEMBL document CHEMBL4513135, “CO-ADD screening of IQOG CSIS (Spain) compounds”.
# Potency and affinity values are given separately.
# What was measured:
# Staphylococcus aureus = conditions: Concentration 32 ug.mL-1; ASSAY_TEST Inhibition of Bacterial Growth; detection method Absorption (OD600); MEDIA CAMHB; plate type 384well; NBS; CORNING #3640; time 18 hr
# Escherichia coli = conditions: Concentration 32 ug.mL-1; ASSAY_TEST Inhibition of Bacterial Growth; detection method Absorption (OD600); MEDIA CAMHB; plate type 384well; NBS; CORNING #3640; time 18 hr
compound,measurement,setting,value
O=C(Cc1c[nH]c2ccccc12)NN=C1CCCCCC1,Inhibition,Staphylococcus aureus,10.21%
same,Inhibition,Escherichia coli,6.07%
c1ccc(-c2nc3c4cnn(-c5ccccc5)c4ncn3n2)cc1,Inhibition,Staphylococcus aureus,14.04%
same,Inhibition,Escherichia coli,8.07%
CCOC(=O)c1cn(C)c2ccccc12,Inhibition,Staphylococcus aureus,5.67%
same,Inhibition,Escherichia coli,4.13%
